Laboratory results as given in PubChem BioAssay (NCATS).
Records with an inconclusive call do not appear. A call without a number means that no potency is given here. Values without a mark were called inactive. Activity calls are given as the source filed them. Calls come from the whole dose curve; as a rule, active = well fitted cell-killing curve with a large enough effect; inconclusive = small, poorly fitted or top-dose-only effect; inactive = no such curve, though single readings can be large or run the other way.

experiment: qHTS of pediatric cancer cell lines to identify multiple opportunities for drug repurposing: Primary screen for OHS-50 cells (AID 1347103); details: OHS-50 osteosarcoma viability, CellTiter-Glo luminescence, 48 h; series mostly up to 57.3 µM; note: nearly all actives have a fitted effect of over 40% in size
Description: Drug repurposing or repositioning has been offered as a strategy for drug development in oncology programs. This approach has special potential for childhood cancers and other rare or orphan diseases, where the expected return on new drug development has been a disincentive to pharmaceuticals.
In this project we exploit the poly-pharmacology of drugs to discover new indications via phenotypic screening of a panel of 19 well-characterized cell lines derived from solid tumors seen in children and adolescents. The goal is to identify approved drugs with previously unrecognized anticancer properties that has the potential to reveal new mechanisms and biological processes involved in carcinogenesis or drug resistance. We employed a titration-based paradigm (quantitative high-throughput screening or qHTS), where all compounds were tested at multiple concentrations for their effect on cell viability. Concentration-response curves (CRCs) were derived directly from the primary screen, and both potency and efficacy values were used to identify compounds with robust bioactivity profiles. We screened the NIH Chemical Genomics Center (NCGC) Pharmaceutical Collection (NPC) and Mechanism Interrogation Plate (MIPE) small molecule collections of approved and investigational compounds against these cell lines; and measured metabolically active cells after 48 hours of compound treatment as a proxy for cell viability.
Assay Submitter: Nathalia J. Martinez, National Center for Advancing Translational Sciences, National Institutes of Health, Rockville, MD, USA; email: natalia.martinez@nih.gov
[1] Shen, M et al. Quantitative high-throughput phenotypic screening of pediatric cancer cell lines identifies multiple opportunities for drug repurposing. Oncotarget 2017 Dec 19;9(4):4758-4772. PMID 29435139.
The cells were obtained from University of North Carolina (UNC), Pediatric Preclinical Testing Program (PPT), and Coriell Institute (CI).
qHTS cell viability assay:
Cells were assayed in growth media at a density of 500-1,000 cells/well. Five microliters of cells were dispensed into 1,536-well, white, solid-bottom, TC-treated plates (Greiner Bio One) using a multidrop dispenser and incubated at 37 degrees C, 5% CO2, under a humidified atmosphere for 5 hours. Twenty-three nanoliters of compounds and controls (neutral control DMSO or positive control bortezomib at final concentration of 2.3 µM) were subsequently transferred by Kalypsys pintool. For primary screens, the MIPE collection was tested at 11-point dilutions (final concentrations range from 0.78 nM to 46 µM) and the NPC collection at 8-point dilutions (final concentrations range from 0.59 nM to 46 µM). Compounds tested in follow-up screens were assayed at 11-point dilutions. Cells were incubated for 48 hours, followed by addition of 3 µL of CellTiter-Glo (Promega). After a 15 min incubation at room temperature, samples were analyzed for luminescence intensity using a ViewLux High-throughput CCD imager equipped with clear filters.
Potency is the fitted concentration of half-maximal effect.

Row | Structure (SMILES) | Potency | activity change, negative = cytotoxic
1 | CCCCc1nc(Cl)c(CO)n1Cc1ccc(-c2ccccc2-c2nn[nH]n2)cc1 | inactive | 
2 | Oc1cc(O)c2c(c1)O[C@H](c1ccc(O)c(O)c1)[C@H](O)C2 | inactive | 
3 | C=CCc1ccc(O)c(OC)c1 | inactive | 
4 | CN(C(=O)CN(CCO)CC(=O)N(C)C(C)(C)Cc1ccccc1)C(C)(C)Cc1ccccc1 | 17.4 µM (active) | 
5 | COc1cc(N)c(Cl)cc1C(=O)NC1CCN(CCCOc2ccc(F)cc2)CC1OC (stereo not given) | 30.9 µM (active) | 
6 | CCCN1CCCC[C@H]1C(=O)Nc1c(C)cccc1C | inactive | 
7 | CN(C)/N=N/c1nc[nH]c1C(N)=O | 1.74 µM (active) | 
8 | CN(C)CC/C=C1\c2ccccc2Sc2ccc(Cl)cc21 | 30.9 µM (active) | 
9 | CC1(C)OC[C@@H](COC(=O)CCc2ccc(OC[C@@H](O)CNCCNC(=O)N3CCOCC3)cc2)O1 | inactive | 
10 | C/C=C(/C(=C/C)c1ccc(O)cc1)c1ccc(O)cc1 | 21.9 µM (active) | 
11 | Nc1ccn([C@@H]2O[C@H](CO)[C@@H](O)C2(F)F)c(=O)n1 | 11 µM (active) | 
12 | CN1CCC[C@@H]1c1cccnc1 | inactive | 
13 | C[C@@H](CN(C)C)CN1c2ccccc2Sc2ccccc21 | 21.9 µM (active) | 
14 | CC(C)(C(=O)c1cccnc1)c1cccnc1 | inactive | 
15 | C#C[C@]1(O)CC[C@H]2[C@@H]3CCC4=CC(=O)CC[C@@H]4[C@H]3CC[C@@]21C | inactive | 
16 | C[C@@H]1C[C@H]2[C@@H]3C[C@H](F)C4=CC(=O)C(Cl)=C[C@]4(C)[C@@]3(F)[C@@H](O)C[C@]2(C)[C@@]1(O)C(=O)CO | inactive | 
17 | CC(=O)CC(c1ccc([N+](=O)[O-])cc1)c1c(O)c2ccccc2oc1=O (stereo not given) | inactive | 
18 | NCCc1ccn[nH]1 | inactive | 
19 | CCOC(=O)COc1ccc2c(C)c(CCN(CC)CC)c(=O)oc2c1Cl | inactive | 
20 | CCOC(=O)/C=C(C)/C=C/C=C(C)/C=C/c1c(C)cc(OC)c(C)c1C | 24.6 µM (active) | 

Row | Structure (SMILES) | Potency | activity change, negative = cytotoxic
21 | Cc1cc(=O)n(-c2ccccc2)n1C | inactive | 
22 | O=C(O)CNC(=O)c1ccccc1 | inactive | 
23 | Cc1c(N(C)CS(=O)(=O)O)c(=O)n(-c2ccccc2)n1C | inactive | 
24 | Nc1ccc(/C=C/c2ccc(N)cc2S(=O)(=O)O)c(S(=O)(=O)O)c1 |  | 19.6% [at 0.73 µM]
25 | Cc1cc2c(cc1CC(=O)c1sccc1S(=O)(=O)Nc1onc(C)c1Cl)OCO2 | inactive | 
26 | CC/C(=C(/CC)c1ccc(O)cc1)c1ccc(O)cc1 | 15.5 µM (active) | 
27 | CC(=O)Oc1ccc(C(=C2CCCCC2)c2ccc(OC(C)=O)cc2)cc1 | inactive | 
28 | COc1cc(C=C2CCC/C(=C\c3ccc(O)c(OC)c3)C2=O)ccc1O | 19.5 µM (active) | 
29 | Cc1onc(-c2c(Cl)cccc2Cl)c1C(=O)N[C@@H]1C(=O)N2[C@@H]1SC(C)(C)[C@@H]2C(=O)O | inactive | 
30 | CN(C/C=C/c1ccccc1)Cc1cccc2ccccc12 | 27.6 µM (active) | 
31 | CCN1CCC[C@H]1CNC(=O)c1c(OC)ccc(Br)c1OC | inactive | 
32 | CCCCC1=NC2(CCCC2)C(=O)N1Cc1ccc(-c2ccccc2-c2nn[nH]n2)cc1 | inactive | 
33 | CCCCCCCCCCCCCCCC[N+](C)(C)CC | 0.692 µM (active) | 
34 | CC(=O)OCC(=O)[C@@]1(O)[C@H](C)C[C@H]2[C@@H]3CCC4=CC(=O)C=C[C@]4(C)[C@@]3(F)[C@@H](O)C[C@@]21C | inactive | 
35 | CC(C)n1nc(-c2cc3cc(O)ccc3[nH]2)c2c(N)ncnc21 | 0.437 µM (active) | 
36 | CC(=O)O[C@]1(C(C)=O)CC[C@H]2[C@@H]3C[C@H](C)C4=CC(=O)CC[C@]4(C)[C@H]3CC[C@@]21C | 24.6 µM (active) | 
37 | Cc1c(C(C)C)c(=O)n(-c2ccccc2)n1C | inactive | 
38 | CC(C)(C)NC(=O)[C@@H]1CN(Cc2cccnc2)CCN1C[C@@H](O)C[C@@H](Cc1ccccc1)C(=O)N[C@H]1c2ccccc2C[C@H]1O | inactive | 
39 | CCOc1ccc(Cc2nccc3cc(OCC)c(OCC)cc23)cc1OCC | 7.77 µM (active) | 
40 | COc1cc(C(=S)N2CCOCC2)cc(OC)c1OC | inactive | 
